Laboratory results from article PMC5540273 (PLoS ONE, 2017).

How the values were obtained:
Details in all cases: concentration: 1 μM, replicates: in singlicate; n = 1
AAK1 = test system: AAK1
ABL1-nonphosphorylated = test system: ABL1-nonphosphorylated
ABL1-phosphorylated = test system: ABL1-phosphorylated
ABL2 = test system: ABL2
ACVR1B = test system: ACVR1B
ACVR1 = test system: ACVR1
ACVR2A = test system: ACVR2A
ACVR2B = test system: ACVR2B
ACVRL1 = test system: ACVRL1
ADCK3 = test system: T1, ADCK3
T1 construct: gene CABC1

ADCK4 = test system: ADCK4
AKT1 = test system: AKT1
AKT2 = test system: AKT2
AKT3 = test system: AKT3
ALK = test system: ALK
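Note: KINOMEscan kinase panel screen.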

Structure (SMILES)	%Inh (AAK1) [%]	%Inh (ABL1-nonphosphorylated) [%]	%Inh (ABL1-phosphorylated) [%]	%Inh (ABL2) [%]	%Inh (ACVR1B) [%]	%Inh (ACVR1) [%]	%Inh (ACVR2A) [%]	%Inh (ACVR2B) [%]	%Inh (ACVRL1) [%]	%Inh (ADCK3) [%]	%Inh (ADCK4) [%]	%Inh (AKT1) [%]	%Inh (AKT2) [%]	%Inh (AKT3) [%]	%Inh (ALK) [%]
CNc1cc(-c2ccc3c(N)n[nH]c3c2)nc(N)n1 [GSK2224810]	64	0	0	0	21	29	43	56	0	13	13	0	0	0	5
Cc1c(Cn2c3ccccc3n3c(=O)cc(N4CCOCC4)nc23)cccc1C(F)(F)F [GSK2306394]	0	0	0	11	0	10	6	0	9	0	0	0	19	0	2
O=C1NC(=O)C(c2ccc(Cl)cc2)=C1Nc1ccc(O)cc1 [SB-340867]	3	28	0	0	0	11	0	0	0	0	0	1	0	0	0
Cn1cncc1-c1cc2c(Nc3ccc(OCc4ccccc4)cc3)ncnc2cn1 [GW281179]	20	0	0	12	0	5	0	18	0	7	24	0	5	0	23
Cc1c(Cn2c(C)c(C)n3c(=O)cc(N4CCOCC4)nc23)cccc1C(F)(F)F [GSK2328680]	0	0	0	11	20	0	0	0	0	2	14	0	0	0	3
COc1ccc2cc(-c3nc(-c4ccccc4C(C)C)[nH]c3-c3ccncc3)ccc2c1 [SB-660566]	20	0	3	8	74	17	0	0	34	5	17	0	41	0	38
Cn1cnc2c(N)ncnc21 [SKF-97623]	0	21	0	2	0	0	0	0	0	0	17	0	0	0	28
CC(=O)c1c(C)c2cnc(Nc3ccn(C)n3)nc2n(C2CCCC2)c1=O	0	0	0	0	2	16	0	0	0	0	0	3	23	0	6
CNc1nc(-c2ccc3c(N)n[nH]c3c2)cc(N2C[C@@H](C(=O)NC3CCCCC3)OC[C@H]2C)n1 [GSK2375584]	40	6	0	3	0	18	0	35	0	24	18	0	22	0	0
Cc1ccc(NC(=O)Nc2ccc(Cl)cc2)cc1-c1ccc(C(=O)Nc2ccncc2)cc1 [GSK1398472]	0	2	5	28	0	15	0	0	0	22	23	0	0	0	46
COc1ccc(Nc2nccc(N3CCC(NC(=O)C(C)c4ccc(Cl)cc4)C3)n2)cc1 (stereo not drawn) [GSK1379735]	14	0	0	18	19	14	0	0	0	22	17	0	9	0	25
